Our source for the Potency values is PubChem BioAssay AID1347165 (National Center for Advancing Translational Sciences (NCATS), 2019).

The structures appear in SMILES notation. The whole screen tested about 220,000 compounds, of which about 5,700 (2.6%) were called active. Another 18% or so got no clear call; they are omitted. Calls follow the shape of the dose curve; as a rule, active = well fitted inhibition curve with a large enough effect; inconclusive = small, poorly fitted or top-dose-only effect; inactive = no such curve, though single readings can be large or run the other way. Shown is part of a subset that was picked to be rich in actives. A call without a number means that no potency is given here.
Potency is read from the fitted curve at half-maximal effect.

The target in this assay is Lysine-specific demethylase 5B (Homo sapiens) (UniProt Q9UGL1). As to the kind of experiment: Primary screen for KDM5B Histone Demethylases FDH-coupled qHTS. Also: nearly all actives have a fitted effect of over 70% in size. The following applies: FDH-coupled NADH fluorescence (FDH is formaldehyde dehydrogenase); series mostly up to 57.7 µM. An outline of the steps: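 Compound dilutions met 200 nM (final) KDM5BΔAP for 10 min at room temperature before substrate addition. The substrate mix held 12.5 µM H3K4me3 with cofactors 25 µM α-ketoglutarate and 50 µM Fe²⁺. NADH signal gain over 30 min defined activity.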
Chain of Lysine-specific demethylase 5B (Homo sapiens) (Q9UGL1 whole entry, looked up): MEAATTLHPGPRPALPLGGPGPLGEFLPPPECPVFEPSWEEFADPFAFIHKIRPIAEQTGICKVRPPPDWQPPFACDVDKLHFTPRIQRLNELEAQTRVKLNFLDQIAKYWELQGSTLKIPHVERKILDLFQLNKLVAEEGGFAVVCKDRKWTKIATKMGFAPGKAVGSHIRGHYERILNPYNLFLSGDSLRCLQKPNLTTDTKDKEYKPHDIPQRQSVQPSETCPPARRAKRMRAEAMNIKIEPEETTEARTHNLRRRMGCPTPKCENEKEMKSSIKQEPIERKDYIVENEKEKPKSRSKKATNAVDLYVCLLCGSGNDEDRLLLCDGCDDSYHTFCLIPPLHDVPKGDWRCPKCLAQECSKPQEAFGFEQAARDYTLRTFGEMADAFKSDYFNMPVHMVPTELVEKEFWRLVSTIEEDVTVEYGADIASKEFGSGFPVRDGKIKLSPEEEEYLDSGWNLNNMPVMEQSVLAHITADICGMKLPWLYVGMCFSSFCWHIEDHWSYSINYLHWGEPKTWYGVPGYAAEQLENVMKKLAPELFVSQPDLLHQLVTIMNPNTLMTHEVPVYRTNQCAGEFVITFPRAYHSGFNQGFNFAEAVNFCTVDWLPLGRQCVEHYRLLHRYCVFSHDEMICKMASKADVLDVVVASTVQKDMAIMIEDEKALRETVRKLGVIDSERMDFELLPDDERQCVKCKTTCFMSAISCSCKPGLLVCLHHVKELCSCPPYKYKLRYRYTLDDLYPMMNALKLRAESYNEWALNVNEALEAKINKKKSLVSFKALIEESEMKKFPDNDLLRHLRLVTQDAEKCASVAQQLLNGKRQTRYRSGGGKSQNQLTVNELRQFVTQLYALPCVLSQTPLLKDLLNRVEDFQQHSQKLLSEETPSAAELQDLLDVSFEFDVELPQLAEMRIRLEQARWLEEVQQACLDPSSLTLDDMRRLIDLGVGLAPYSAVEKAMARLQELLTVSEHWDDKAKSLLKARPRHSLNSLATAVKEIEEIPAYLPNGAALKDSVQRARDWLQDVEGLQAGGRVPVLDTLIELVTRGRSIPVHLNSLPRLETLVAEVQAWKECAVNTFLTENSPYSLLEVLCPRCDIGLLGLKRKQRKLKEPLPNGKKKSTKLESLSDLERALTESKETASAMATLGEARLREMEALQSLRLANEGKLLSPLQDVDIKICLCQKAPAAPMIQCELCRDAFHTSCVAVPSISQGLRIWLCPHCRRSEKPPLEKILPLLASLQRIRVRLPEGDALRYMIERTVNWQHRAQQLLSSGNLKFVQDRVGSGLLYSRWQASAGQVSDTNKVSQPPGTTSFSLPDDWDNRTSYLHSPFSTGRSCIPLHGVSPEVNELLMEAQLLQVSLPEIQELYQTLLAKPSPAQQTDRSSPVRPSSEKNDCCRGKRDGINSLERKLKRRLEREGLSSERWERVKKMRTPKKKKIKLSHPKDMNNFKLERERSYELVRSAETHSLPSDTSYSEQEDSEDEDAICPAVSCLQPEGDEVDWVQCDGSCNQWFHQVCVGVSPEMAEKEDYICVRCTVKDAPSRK
A general note: Quantitative high-throughput screening tests each substance at several concentrations.
In the case of `Cc1cc(=O)oc2cc(OCC(=O)NCC(C)(c3ccccc3)c3ccccc3)ccc12`, the Potency result is “inactive”.
The result for `Cc1cccc(NC(=O)Nc2ccc(OCc3ccccc3)cc2)n1` reads “inactive”; that for `COCCOc1ccnc(-c2noc([C@@H]3CCCN3Cc3ccc(Cl)cc3)n2)c1`, “inactive”.
Then `CCOc1ccc(CC(=O)N2C[C@@H](N)C[C@H]2C(=O)NC(C)C)cc1`, with “inactive”; and `CN(C)c1cccc(-c2cnc(Nc3ccc(N4CCOCC4)cc3)c3c2CCO3)c1`, with 35.5 µM (active).
`CCN(CC)S(=O)(=O)c1ccc(-c2csc(-c3cccc(OC)c3OC)n2)cc1`: the Potency result was “inactive”.
The result for `Cc1cccc(-c2noc([C@@H]3Cc4nc[nH]c4CN3C(=O)CCC(=O)O)n2)c1` reads “inactive”.
Turning to `COCCNC(=O)C1CCN(S(=O)(=O)c2ccc3c(ccn3C)c2)CC1`, the Potency entry is “inactive”.
In the case of `O=C(NC1CCCN(c2cc(-c3ccc(Cl)cc3)[nH]n2)C1)c1ccccc1F` (stereo not given), the Potency result was “inactive”.
Then `COc1ccccc1C1=NS(=O)(=O)N(C)C(C(=O)N2CCN(Cc3ccccc3)CC2)=C1`, with “inactive”; and `CC(=O)NC1(C)CN(Cc2ccc(-c3ccc4c(ccn4C)c3)s2)C1`, with 35.5 µM (active); and `CC1CCN(c2nc3c(c(=O)n(C)c(=O)n3C)n2CC(=O)c2ccc(Br)cc2)CC1`, with “inactive”.
As for `COCCOc1ncccc1-c1noc([C@@H]2CCCN2CC(C)(C)C)n1`, the Potency entry is “inactive”.
In the case of `CCOc1ccc(NC(=O)CN(C)C(=O)Cn2c(=O)cnc3ccccc32)cc1OCC`, the Potency result was “inactive”.
For the compound `Cc1ccc(NC(=O)c2cc3n(n2)CC(c2ccc4c(c2)OCO4)OC3)cc1C` (stereo not given), the Potency is 35.5 µM (active).
As for `COC(=O)[C@@H]1Cc2c([nH]c3ccccc23)[C@H]2C[C@H](NCCNC(C)=O)C[C@@H](c3ccc(C)cc3)N21`, the Potency is 17.8 µM (active).
As to `CC(C)(C)c1ccc(N2C(=O)[C@@H]3C[C@@H](NC(=O)[C@@H](O)c4ccccc4)CCN3C2=O)cc1`, the Potency result was “inactive”.
`O=S(=O)(CCSc1nnc(-c2ccccc2)o1)c1ccc(Br)cc1`: the Potency result is “inactive”.
The result for `COc1ccc(NC(=O)C2CCCN(Cc3nc(-c4ccc(OC)c(OC)c4)no3)C2)cc1OC` (stereo not given) reads “inactive”; that for `C=CCNC(=O)c1cn2c(n1)CN([S+](C)(=O)[O-])CC2`, “inactive”.
The result for `CC(C)(C)c1ccc(C(=O)Nc2nc3c(s2)C[C@@H]2[C@](C)(CO)[C@H](O)CC[C@@]2(C)[C@@H]3CC(=O)NCc2cccs2)cc1` reads 14.1 µM (active); that for `O=C(/C=C/c1ccccc1)Nc1cccc2c1CCCC2`, “inactive”; that for `Cc1nn(CC(=O)O)c(=O)c2nc(C(C)C)sc12`, “inactive”.
Then `O=C(Nc1cccnc1)c1ccc2c(c1)OCCN(Cc1ncccn1)C2`, with “inactive”.
For `NC(=O)CN1CCC(NC(=O)c2cccc(F)c2)CC1`, the Potency entry is “inactive”.
With `O=C(Nc1cccc(Cl)c1)[C@@H]1C[C@H](c2ccc(F)cc2)N([S+](=O)([O-])C2CC2)C1`, the Potency entry is “inactive”.
`Cc1ccccc1CN1CCC(N2CCCC(C(=O)NC3CC3)C2)CC1` (stereo not given): the Potency result was “inactive”.
For `Cc1nccnc1N1CCC(c2nnc(CN3CCCC3)n2C)CC1`, the Potency entry is “inactive”.
The result for `O=C(OCc1nc2ccccc2o1)c1cc(F)cc(F)c1` reads “inactive”; that for `Nc1nc(CCCNC(=O)C2NCCc3[nH]cnc32)cs1` (stereo not given), 25.1 µM (active).
Consider `Cc1ccccc1NC(=O)C(C)Sc1ccc(C(F)(F)F)cn1` (stereo not given), for which the Potency result is “inactive”.
The result for `Cc1oc(-c2cccs2)nc1CC(=O)N1CCCC1c1ccccc1` (stereo not given) reads “inactive”; that for `Cc1c(Cl)cccc1NC(=S)NCCSc1ccc(Cl)cc1`, “inactive”; that for `O=C(NCC1CC1)c1ccc(F)cc1`, “inactive”.
On to `C=CCNC(=O)N1CC[C@@H](CC(=O)O)[C@@H](CC2=NCCc3ccc(C)cc32)C1`, for which the Potency entry was “inactive”.
